Screening results deposited in PubChem BioAssay by several laboratories.
CHT inh – human CHT choline transport inhibition; CHT-expressing cells, membrane potential dye, choline response; active compounds read low; B-score at 10 µM; 310,000 compounds, 0.86% hits; AID 488975;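 active = B-score over 3 SD under the library average, and starting fluorescence ratio not unusually high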;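 also: choline stimulus applied at its EC90 after an EC20 pre-addition; B-score computed on integrated fluorescence ratio after choline addition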
EP2 antag – inhibitors of human EP2 prostaglandin E2 receptor; P43116; C6 glioma cells expressing human EP2, cAMP TR-FRET; cells stimulated with saturating PGE2; inhibition, % at 25 µM; 260,000 compounds, 0.52% hits;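 active = percent inhibition above 40 after rounding to a whole number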;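 also: rat C6 glioma host cells with rolipram phosphodiesterase inhibitor present; the protocol text gives 20 µM as final concentration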
Target sequence (P43116 whole entry, looked up): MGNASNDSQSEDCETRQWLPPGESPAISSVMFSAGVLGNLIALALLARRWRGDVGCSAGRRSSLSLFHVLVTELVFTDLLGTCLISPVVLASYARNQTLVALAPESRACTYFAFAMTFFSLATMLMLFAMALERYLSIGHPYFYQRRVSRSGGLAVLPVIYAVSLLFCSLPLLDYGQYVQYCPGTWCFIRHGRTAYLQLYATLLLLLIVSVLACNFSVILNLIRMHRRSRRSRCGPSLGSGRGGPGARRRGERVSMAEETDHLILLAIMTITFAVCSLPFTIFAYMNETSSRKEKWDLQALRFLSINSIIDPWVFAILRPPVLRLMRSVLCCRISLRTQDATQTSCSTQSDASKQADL
EP2 mod – modulators of human EP2 prostaglandin E2 receptor; P43116; EP2-expressing cells, cAMP HTRF FRET, PGE2 co-stimulation; induction, % at 25 µM; 260,000 compounds, 0.83% hits; AID 940;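 active = compounds whose cAMP rise, as percent of the full-agonist control response, exceeds 60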;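 also: rat C6 glioma line stably carrying human EP2 under a CMV promoter; the protocol text gives 20 µM as final concentration; 100% = response of wells given 1 µM PGE2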
CHT PAM – human CHT allosteric activation; CHT-expressing cells, membrane potential dye, choline EC20; active compounds read high; LV-AA mutant CHT in HEK293 cells; 310,000 compounds, 0.49% hits; B-score at 10 µM;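 active = initial fluorescence not abnormally high and integrated response B-score, plate-corrected, over 3 SD above library mean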
CHT block conf – confirmation of human choline transporter CHT inhibitors; shares compounds with CHT inh; CHT-expressing cells, choline membrane potential dye; LV-to-AA substituted CHT, HEK293 cells; CHT activity remaining % of control (active compounds read low), % at 10 µM; 2,400 compounds, 70% hits; AID 493221;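 active = choline transporter activity left, mean of duplicates at 10 µM, below buffer-only control mean minus 3 SD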;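 also: depolarization triggered by choline at its EC90 following an EC20 pre-addition; 0% = hemicholinium-3 full block and 100% = buffer-only control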
HEK293 MPD ctr – activity in parental HEK293 cells lacking CHT | shares compounds with CHT inh | membrane potential dye, choline response; active = decrease or increase beyond buffer ±3SD | membrane potential ratio readout (active if shifted either direction beyond buffer ±3SD; no single direction) at 10 µM | 2,400 compounds, 4% hits | AID 493222;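 also: parental cells lack the transporter so any hit is non-specific; ratio is peak minus trough fluorescence over baseline after EC90 choline challenge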
The depositor's hits bear a star; i = inactive; x = not tested or not shown. Compounds with a hit are over-represented: about 2% of the library has one in this group of screens.

SMILES	CHT inh	EP2 antag	EP2 mod	CHT PAM	CHT block conf	HEK293 MPD ctr
Cc1ccc(C(=O)N/C(=C\c2cccs2)C(=O)NC2CCCCC2)cc1	-5.1*	9	13	i	22%*	i
Cc1sc2nc(C3CC3)n3c(=O)n(CC(=O)N4CCCCC4)nc3c2c1C	x	x	23	x	x	x
CC1(C)Cc2c(sc3c2C(=O)N(c2ccccc2)C2=NCCN23)CS1	i	2	36	i	x	x
CCCc1cc(NCCN(C)C)n2c(nc3ccccc32)c1C#N	-6.1*	x	x	i	51%*	i
CC(=O)OC1CC2(C)C(=O)CCC2C2CCc3cc(O)ccc3C12 (stereo unspecified)	-8.1*	5	-1	i	28%*	i
COCC(C)N1CCC(Oc2cccc(C(=O)NCCc3ccccc3)c2)CC1 (stereo unspecified)	-10*	x	x	i	14%*	i
COc1ccc2[nH]c(=O)c(CN(Cc3cccs3)Cc3nnnn3C(C)(C)C)cc2c1	i	8	55	i	x	x
CC(C)N(C(=O)Cn1nc(-c2nccc3ccccc23)oc1=O)C(C)C	x	6	-56	x	x	x
O=C(NNC1=C(C(=O)C(F)(F)F)CCC1)c1ccc(Cl)cc1	-5.1*	3	27	i	40%*	i
O=[N+]([O-])c1ccc(Nc2ccccc2)c2nonc12	-6*	x	x	i	47%*	i
COc1cc(C(=O)Nc2scc(-c3ccc(C)cc3)c2C(=O)O)cc(OC)c1OC	-6.6*	7	-90	i	56%*	i
O=C(O)c1cccc2c1/C(=N/Nc1ccc([N+](=O)[O-])cc1[N+](=O)[O-])c1ccccc1-2	-6.2*	x	x	i	69%*	i
O=C1OC(Nc2ccc3ccccc3c2)c2ccccc21 (stereo unspecified)	x	9	-39	x	x	x
CC1CCCCC1NC(=O)c1ccc(S(=O)(=O)N2CCCC2)cc1 (stereo unspecified)	-5.4*	10	7	i	7.2%*	i
COC(=O)CN1C(=O)S/C(=C/c2ccc(N3CCCCC3)o2)C1=O	-5.1*	4	28	i	i	i
O=C1NC(=O)C(Cc2ccc(Cl)cc2)S1 (stereo unspecified)	x	9	-5	x	x	x
Cc1ccc2c(CN3CCOCC3)cc(=O)oc2c1C	i	x	x	i	x	x
COc1ccc(Cl)cc1NC(=O)C[n+]1cccc(C)c1	-8.1*	x	x	i	40%*	i
O=C(CSc1nc(-c2cccs2)cc(C(F)(F)F)n1)N1CCCCC1	x	20	-3	x	x	x
O=C(Nc1cc(S(=O)(=O)N2CCOCC2)ccc1N1CCOCC1)c1ccc(Cl)nc1	i	4	-5	i	x	x
CN(C)C(=O)N1CCN(S(=O)(=O)c2ccccc2)CC1	x	12	3	x	x	x
O=C(NCc1ccc(F)cc1)[C@H]1C=CCN1C(=O)c1ccccc1F	x	x	-12	x	x	x
Cc1ccc2cc(CN(Cc3cccs3)C(c3nnnn3C3CCCCC3)C(C)C)c(=O)[nH]c2c1 (stereo unspecified)	x	14	39	x	x	x
CS(=O)(=O)N(CC(=O)Nc1cccnc1)c1ccc(Cl)c(Cl)c1	x	14	-24	x	x	x
CC(NC(=O)c1cccc(OC2CCN(C(=O)C3CC3)CC2)c1)c1ccc(F)cc1 (stereo unspecified)	-6.3*	x	x	i	38%*	i
SMILES	CHT inh	EP2 antag	EP2 mod	CHT PAM	CHT block conf	HEK293 MPD ctr
C=CCNc1nc(SCC=C)nc2ccsc12	-8.4*	x	25	i	25%*	i
CC(=O)N1CCN(c2nc(-c3cccs3)nc3ccccc23)CC1	i	6	-36	i	x	x
CCn1c(SCC(=O)c2ccccc2)nnc1-c1cccs1	-6.6*	9	12	i	68%*	i
CCCC(c1nnnn1C(C)(C)CC)N(CCO)Cc1cc2cc(C)ccc2[nH]c1=O (stereo unspecified)	x	12	37	x	x	x
CC(OC(=O)c1cccc(-n2cnnn2)c1)C(=O)c1ccccc1 (stereo unspecified)	i	x	x	i	x	x
Cc1cc(C)c(NC(=O)c2ccc[n+](Cc3ccc([N+](=O)[O-])cc3)c2)c(C)c1	-10*	10	-5	i	11%*	i
O=C(Nc1ccc(S(=O)(=O)NC2=NCCCCC2)cc1)c1ccc(C(F)(F)F)cc1	-6.8*	4	-12	i	41%*	i
COc1ccc(OCCN2CCN(Cc3cn(CC(N)=O)c4ccccc34)CC2)cc1	x	4	-37	x	x	x
CCOC(=O)c1cnc2ccc(Cl)cc2c1NCCCN(C)C	x	10	-60	x	x	x
CCc1nnc(NC(=O)CSc2nccn2-c2ccccc2)s1	i	2	23	i	x	x
O=C(N=c1ccn(-c2nc3ccccc3nc2NS(=O)(=O)c2ccc(Cl)cc2)cc1)c1ccccc1Cl	i	10	14	i	x	x
CCC(C)(C)n1nnnc1C(c1ccc(F)cc1)N1CCN(C2CCCCC2)CC1 (stereo unspecified)	x	8	-15	x	x	x
COc1ccccc1NS(=O)(=O)c1ccc(C)c(C(=O)NCC(c2ccco2)N2CCCCC2)c1 (stereo unspecified)	-16*	x	x	i	-4.8%*	i
Cc1ccc2c(c1)N(C)/C(=C/c1cccc[n+]1CCO)S2	i	x	x	i	x	x
O=C(c1cnn2c(C(F)(F)F)cc(-c3cccs3)nc12)N1CCN(Cc2ccccc2)CC1	-5.5*	13	-13	i	57%*	i
O=C(Nc1nccs1)C1CCN(S(=O)(=O)c2c(Cl)cccc2Cl)CC1	-5.9*	6	-4	i	i	i
CC1=C(C(=O)NC(C)C)C2(CCC(C)CC2)OC1=O (stereo unspecified)	-6.2*	10	3	i	66%*	i
Cc1ccccc1CSCc1nc2ccccc2[nH]1	i	6	-10	i	x	x
O=C(NNc1nc(-c2ccccc2)cs1)c1ccccc1	-7.8*	x	13	i	62%*	i
S=c1nc(-c2sccc2OCc2ccc(Cl)cc2Cl)[nH][nH]1	-5*	4	11	i	70%*	i
CC(=O)c1ccc2c(c1)C1C=CCC1C(c1cccc(Br)c1)N2 (stereo unspecified)	x	9	44	x	x	x
Cn1nc(Cl)cc1C(=O)N1CCC(C(=O)c2nc3ccccc3s2)CC1	x	x	-36	x	x	x
N#CC(C#N)=C(Nc1ccc(F)cc1)SCc1cccc(F)c1	-5.8*	16	-19	i	65%*	i
CCCN1CCN(CCCNC(=S)Nc2ccc3nc(N4CCN(CC)CC4)cc(C)c3c2)CC1	-6.7*	4	-13	i	13%*	i
O=c1c2ccccc2nc(-c2ccccc2)n1Cc1ccco1	-6*	1	42	i	70%*	i
O=C(NNC1=C(C(=O)C(F)(F)F)CCC1)c1cccc(Cl)c1	-9.8*	16	-16	i	40%*	i
O=C1C=CC(=O)N1c1ccc(O)cc1	i	8	-55	i	x	x
